FUS yeast rescue – qHTS for Suppressors of FUS Proteinopathy: Primary screen using FUS-linked yeast assay | S. cerevisiae FUS-expressing, growth rescue, OD600, 24 h | Potency, µM (series often up to 76.6 µM), actives largely listed as activators | hit rate 0.24% among 390,000 | AID 1347120, 2019;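 further: plate controls were DMSO vehicle for no effect and reference control for full effect; nearly all actives have a fitted effect of over 55% in size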
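Steps: raffinose overnight preculture; dilution to OD 0.005 in 2% galactose minimal medium; compound addition (concentration series); 24hr at 30C, 99% humidity; absorbance read at 600 nm.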
Mito fusion yeast – qHTS Assay for Small Molecule Inhibitors of Mitochondrial Division or Activators of Mitochondrial Fusion | S. cerevisiae fusion-defective mutant growth rescue, CellTiterGlo 48 h | Potency, µM (titrated, usually from 46.1 µM), for inactives: at the highest dose growth rescue (activation), hits mostly activators | hit rate 0.23% among 320,000 | AID 485298, 2010; further: % of control where 0% means no effect; nearly all actives have a fitted effect of over 45% in size
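Compounds are tested for their ability to restore growth of mitochondrial fusion-defective yeast strains at non-permissive 37C in YPEG medium over 48 hours. Viability is quantified by luciferase luminescence.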
aSyn yeast inh – qHTS of alpha-syn Inhibitors; Yeast expressing alpha-synuclein, growth rescue, BacTiter-Glo, 24 h; Potency, µM (top dose mostly 46.1 µM), inactives show at the top dose growth rescue (activation), most hits filed as activators; hit rate 0.14% among 370,000; further: % of control where 0% means no effect; nearly all actives have a fitted effect of over 65% in size
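Readout is rescue of growth in alpha-synuclein-expressing yeast, so inhibitors of toxicity appear as activators. Growth after 24 hr at 30 deg C in galactose medium is quantified by luminescence.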
TDP-43 yeast inh – qHTS of TDP-43 Inhibitors; Potency, µM (doses to about 46.1 µM), for the others: top-dose growth rescue (activation), actives largely listed as activators; hit rate 1.8% among 410,000; TDP-43 expressing yeast growth rescue, BacTiter-Glo, 24 h; further: % of control where 0% means no effect; nearly all actives have a fitted effect of over 50% in size
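Luminescence from BacTiter-Glo reports growth of TDP-43-expressing yeast after 24 hr at 30 deg C with compound. Cells were raffinose-pregrown to mid-log, then seeded in galactose medium at OD600=0.02.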
Abeta rescue – qHTS for compounds that reverse cellular toxicity of Amyloid beta (A-beta) peptide in yeast: Primary Screen; yeast expressing A-beta42, growth rescue, OD600, 48 h; response scale: 0% DMSO, 100% iron-clioquinol control; hit rate 0.063% among 410,000; Potency, µM (titrated, usually from 46.1 µM), usual class: activators; further: nearly all actives have a fitted effect of over 55% in size
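Yeast A-beta toxicity model in growth medium with pinned compounds, 48 h at 30 C; growth read as absorbance at 600 nm. Normalized to FeCl3/clioquinol equimolar mix (positive) and DMSO (negative).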
An asterisk follows results filed as active; i = inactive; ? = inconclusive; · = no result given; ! = not confirmed by another sample. A selection: hits, their analogues and other compounds. The true share with any hit is near 2.2%. The call rests on the fitted dose curve; in most records, active means well fitted curve in the direction sought with a large enough effect; inconclusive means small, poorly fitted or top-dose-only effect, or another doubt; inactive means no such curve, though single readings can be large; an effect the other way counts as inactive or inconclusive. Potency means the concentration at half of the fitted maximal effect.

SMILES	FUS yeast rescue	Mito fusion yeast	aSyn yeast inh	TDP-43 yeast inh	Abeta rescue
Cn1nc(C(=O)N2CCN(c3cccc(Cl)c3)CC2)c2c1-c1ccccc1S(=O)(=O)C2	?	11µM*	3%	22µM*	i
Cc1noc2ncnc(NCc3ccc(Cl)cc3)c12	i	·	·	?	i
CC(=O)Nc1ccc(NC(=O)C2C3C=CC(C3)C2C(=O)O)cc1 (stereo not drawn)	i	0%	0%	15%	i
CC(C)C(=O)Nc1sc2c(c1C#N)CCCCC2	i	10%	8%	13µM*	i
COc1ccc(S(=O)(=O)NCc2ccc(C(=O)NCc3ccccc3)cc2)cc1	i	·	·	3%	i
O=C(CCn1c(=O)oc2ccccc21)Nc1nc2ccccc2s1	i	12%	6%	28µM*	i
O=C(NC(c1cccnc1)C(F)(F)F)c1cc(COc2ccc3c(c2)CCCC3)on1 (stereo not drawn)	i	4%	12%	20µM*	i
COC(=O)c1cnn(-c2nc(OC)cc(OC)n2)c1C	·	1%	8%	5%	i
Cc1nc(Nc2ccccc2O)c2oc3ccccc3c2n1	i	-8%	-2%	12%	i
CCCCCCCCCCCCCCCC[n+]1cccc(C(=O)N(CC)CC)c1	28µM*!	-34%	-10%	-18%	i
O=C1CSc2ccc(C(=O)N3CCCC(C(=O)N4CCCC4)C3)cc2N1 (stereo not drawn)	i	·	·	·	·
Cc1ccc(S(=O)(=O)N2CCN(C(=O)CCOc3cc(C)ccc3C)CC2)cc1	i	6%	10%	35µM*	i
O=C(NC(=S)Nc1ncc(Br)cc1Br)c1cncc(Br)c1	i	-3%	-7%	1%	i
C=CCN1C(=O)/C(=C/c2ccc(O)c(OC)c2)S/C1=N/c1nccs1	·	?	13%	22µM*	i
CCOc1ccc(S(=O)(=O)NCCc2sc3nc(-c4ccc(F)cc4)nn3c2C)cc1	i	·	·	27%	i
C/C(N)=C(/C#N)C(=O)CSc1nc2ccccc2c(=O)n1Cc1ccc(F)cc1	i	3%	13%	10µM*	13µM*
O=[N+]([O-])c1ccc(-c2ccc(/C=N/Nc3nc(N4CCCCC4)nc(N4CCCCC4)n3)o2)cc1	i	4%	-8%	14µM*	i
CC(=O)c1cccc(OCC(=O)Nc2cc(S(=O)(=O)N3CCOCC3)ccc2N2CCCC2)c1	i	-6%	-10%	1%	i
CS(=O)(=O)N1CCN(c2nc(-c3cccs3)nc3ccccc23)CC1	·	·	1%	·	·
CC1(Cc2ccccc2Cl)C(=O)Nc2c(Cl)cccc21 (stereo not drawn)	i	·	3.5µM*	?	i
C=CCN1C(=O)/C(=C/c2ccc(OCC(=O)O)cc2)S/C1=N/c1nccs1	i	2%	3%	22%	i
Cc1ccccc1NC(=O)CSc1nnc(-c2cc(-c3ccccc3)n[nH]2)n1N	i	·	·	·	·
Cc1ccc(C)n1NC(=O)c1ccccc1	20µM*	2%	-2%	-2%	i
COc1ccc([C@H]2/C=C\CN(C(=O)CC(C)(C)C)[C@@H](C)C(=O)N2Cc2ccc(F)cc2)cc1	i	·	3%	35µM*	i
Cc1ccc[n+](CC(=O)Nc2ccc([N+](=O)[O-])cc2)c1	i	-4%	-11%	8.9µM*	i
SMILES	FUS yeast rescue	Mito fusion yeast	aSyn yeast inh	TDP-43 yeast inh	Abeta rescue
COc1ccc(Cl)cc1NC(=O)Cn1c(=O)n(Cc2ccco2)c(=O)c2cccnc21	i	·	·	5%	i
CCOc1ccc(NC(=O)CSC2=Nc3ccccc3C3=NC(CC(=O)NCc4cccs4)C(=O)N23)cc1 (stereo not drawn)	i	·	·	27%	i
O=C(Cn1cnc2ccccc2c1=O)N1CCN(C(=O)C2CCCO2)CC1 (stereo not drawn)	i	·	·	·	·
CC(C)(C)c1ccc(C(=O)N2CCC2(C)C(=O)Nc2cccc3ncccc23)cc1 (stereo not drawn)	i	·	11%	25µM*	i
COc1ccc(-n2c(C)cc(C3=NNC(=NC4CC4)SC3)c2C)cc1	16µM*	-4%	-8%	25%	i
O=C(NCCc1nc2ccccc2n1CCOc1cc(F)ccc1F)C1CCCCC1	i	·	·	·	·
COc1ccc(-c2cc3ccc(O)cc3oc2=O)cc1	i	?	-3%	16%	·
COc1cc2oc3ccc(C#Cc4ccc(N)cc4)cc3c(=O)c2cc1OC	i	·	4%	5%	i
Cc1ccc(C(=O)Nc2nc(C(C)(C)C)cs2)s1	i	11%	-38%	14µM*	i
O=C1N[C@@H](Cc2c[nH]c3ccccc23)COC(=O)[C@H](Cc2ccc(F)cc2)C/C=C\C[C@@H]1CC(=O)N(CCO)Cc1ccccc1	28µM*	·	6%	22%	i
Cc1cc(N2CCN(c3ccccc3)CC2)n2cnnc2n1	i	·	·	8%	i
COc1ccc(-c2cc3nc(C)c(CCC(=O)NCCc4ccc(Cl)cc4)c(C)n3n2)c(OC)c1	i	·	·	-1%	i
COCCCNc1oc(-c2ccc(COc3ccccc3C)o2)nc1C#N	i	·	·	16µM*	i
CC(=O)NC(c1ccccc1)c1nc(-c2ccc(C)c(C)c2)cs1 (stereo not drawn)	i	·	-8%	20µM*	i
CN(C)c1ccc(C(O)c2cc3ccccc3s2)cc1 (stereo not drawn)	i	·	14µM*	16%	?
CC(=O)Nc1cc(C(=O)NCc2ccc(F)cc2)ccc1Sc1ccc(C)cc1	?	·	·	?	i
Cc1ccc(CNC(=O)C2CCN(S(=O)(=O)c3ccc4c(c3)CCCN4C(=O)C3CCC3)CC2)cc1	i	·	·	3%	i
CCCCNc1c(C(=O)OCC)c(C)nc2c1cnn2CC	i	23µM*	30%	11%	i
COC(=O)c1c(NC(=O)C2C3C=CC(CC3)C2C(=O)O)sc(C)c1C (stereo not drawn)	·	26%	4%	0%	i
C=CCCC(=O)N1CCC(C(=O)NC2CCCc3ccccc32)CC1 (stereo not drawn)	i	·	·	·	·
c1ccc(-c2c(-c3ccccc3)n(Cc3ccco3)c3ncnc(NCCCn4ccnc4)c23)cc1	i	-13%	?	?	i
CCc1ccc(NS(=O)(=O)c2cc(-c3cnc(C4CC4)o3)ccc2C)cc1	?	·	·	?	i
Cc1cccc(COC[C@H](CC(C)C)N2CCN(C(=O)c3ccc(C(C)(C)C)cc3)CCC2=O)c1	?	·	-26%	22µM*	i
O=C(NCc1ccccc1)c1cc(C2CCCN(C(=O)CCc3ccccc3)C2)on1 (stereo not drawn)	i	·	0%	0%	i
Cc1cccc(N2CCN(C(=O)c3ccc4c(c3)c(C)c(C)n4C)CC2C)c1 (stereo not drawn)	?	-6%	1%	16µM*	i
Cc1cccc(C)c1OCC(=O)Nc1ccc2c(c1)OCCO2	i	0%	0%	14µM*	i
C#CCN1C(=O)[C@]2(NCCc3c2[nH]c2ccc(OC)cc32)c2cc(F)ccc21	i	·	·	·	·
Cc1cccc(-n2cc(-c3ccccc3)c3c(NC4CCCC4)ncnc32)c1	i	·	·	20µM*	i

Screening data: PubChem, National Center for Advancing Translational Sciences (NCATS)
